Laboratory results reported in PubChem BioAssay (NCI).
This is part of a sample that, as a whole, favours compounds with a hit. Of some 83,000 tested, about 20% had one in any assay.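 Each cell line was grown in a 96-well plate and treated with one concentration of compound for 48 hours. Values below 10 were considered active.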 The source made the active and inactive calls.

How the values were obtained:
Assay in all cases: NCI-60 one-dose screen, 48 h (100 = growth as untreated, 0 = no growth, -100 = all killed)
Conditions in all cases: 10 µM unless noted
[1] = system: DU-145 prostate
[2] = system: K-562 leukemia
[3] = system: MALME-3M melanoma
[4] = system: MDA-MB-231 breast
[5] = system: RXF 393 renal
[6] = system: SF-268 CNS
[7] = system: SF-295 CNS
[8] = system: SF-539 CNS
[9] = system: UACC-257 melanoma
[10] = system: M14 melanoma

Measured: growth

CCCCCOC(=O)c1ccccc1O
inactive: [1] 107% | [2] 99.9% | [3] 109% | [4] 110% | [5] 123% | [6] 105% | [7] 98% | [8] 99.7% | [9] 94.3% | [10] 97.4%

O=C(Nc1ccc(S(=O)(=O)NC2CCCCCC2)cc1)C(c1ccccc1)S(=O)(=O)c1ccc(F)cc1 (stereo not given)
active: [1] 9.51% | [2] 7.42% | [3] -4.32% | [5] -33.6% | [7] -13.8% | [8] 9.02% | [9] -24.6% | [10] 2.29%
inactive: [4] 13.8% | [6] 24.3%

Cc1cc(NC(=O)CNc2nc(Oc3ccc(F)cc3)nc(-c3ccc(F)cc3)n2)ccc1Cl
inactive: [1] 112% | [2] 89.5% | [3] 109% | [4] 106% | [5] 92.7% | [6] 100% | [7] 96.9% | [8] 109% | [9] 101% | [10] 104%

COc1ccc(Sc2[nH]c(C(C)=O)c3ccccc23)cc1
inactive: [1] 89.4% | [2] 11.9% | [3] 74% | [4] 83.3% | [5] 69.1% | [6] 73.2% | [7] 93.4% | [8] 72.2% | [9] 84.1% | [10] 62.3%

N#CC1C(c2ccc(Cl)cc2)=Nc2c(c(-c3ccccc3)nn2-c2ccccc2)C12C(=O)Nc1ccc(Cl)cc12 (stereo not given)
inactive: [1] 74% | [2] 19.1% | [3] 70.3% | [4] 41.2% | [5] 28.3% | [6] 39.1% | [7] 28.1% | [8] 43.8% | [9] 53.6% | [10] 34.6%

CCOC(=O)C(=Cc1c(-c2ccccc2)[nH]c2ccccc12)C(=O)OCC
active: [2] -6.49% | [7] -10.2%
inactive: [1] 58.7% | [3] 95.5% | [4] 63.3% | [5] 51.9% | [6] 60.7% | [8] 88.1% | [9] 44.3% | [10] 47.8%

CC(=O)ON1CCCC(P(=O)(OCOC(=O)C(C)(C)C)OCOC(=O)C(C)(C)C)C1=O (stereo not given)
active: [2] 3.72% | [3] -8.77% | [4] -6.53% | [5] -20.8% | [6] 1.95%
inactive: [1] 10.7% | [7] 34.5% | [8] 11.3% | [9] 19.2% | [10] 12.9%

N#CC(C#N)=C1NC(c2ccccc2)=C(c2ccccc2)C(c2ccccc2Cl)=C1C#N
inactive: [1] 112% | [2] 98.1% | [3] 108% | [4] 110% | [5] 121% | [6] 109% | [7] 101% | [8] 108% | [9] 75% | [10] 106%

COc1ccc2c(c1)C1(C(=O)N2)C(C#N)=C(c2ccccc2)Nc2c1c(-c1ccccc1)nn2-c1ccccc1 (stereo not given)
active: [8] -3.82%
inactive: [1] 49.8% | [2] 70.4% | [3] 63.8% | [4] 45.1% | [5] 64.2% | [6] 52.1% | [7] 69.7% | [9] 87.9% | [10] 72.2%

O=C(Nc1ccc(N=Cc2ccccc2O)cc1)NC1C=c2ccccc2=CC1 (stereo not given)
inactive: [1] 102% | [2] 87% | [3] 99.1% | [4] 92% | [5] 108% | [6] 91.9% | [7] 102% | [8] 100% | [9] 91.6% | [10] 110%

Clc1ccc2c(NCCCNC3CCCCC3)ccnc2c1
inactive: [1] 101% | [2] 70.3% | [3] 116% | [4] 94.1% | [5] 82.6% | [6] 103% | [7] 55.1% | [8] 101% | [9] 107% | [10] 89.8%

Cc1nc2sc(C(=O)Nc3ccccc3)c(N)c2cc1C(C)O (stereo not given)
inactive: [1] 18.3% | [2] 16.3% | [3] 64.2% | [4] 51.4% | [5] 12.7% | [6] 53.4% | [7] 21.9% | [9] 64% | [10] 16.2%
active: [8] 6.49%

Cc1cnc(SCc2ccc(Cl)cc2Cl)nc1Nc1ccc(Cl)c(Cl)c1
inactive: [1] 95.1% | [2] 69.3% | [3] 103% | [4] 88.3% | [5] 97.4% | [6] 90.5% | [7] 92.8% | [8] 105% | [9] 91.4% | [10] 98.7%

O=C1NC(SCc2ccc(F)cc2)=N/C1=C/c1cccc(OCc2ccc(Cl)cc2)c1
active: [7] -33.6%
inactive: [1] 80.6% | [2] 58.5% | [3] 88.1% | [4] 18.3% | [5] 55% | [6] 74.3% | [8] 14.1% | [9] 95.8% | [10] 63.9%

Cc1cnc(-c2ccc(-c3ccc(NC(=O)Nc4c(F)cc(F)cc4F)cc3F)c3c2C(=O)NC3)[nH]1
active: [1] 7.83% | [3] -3.16%
inactive: [2] 22.1% | [4] 36.5% | [5] 21.5% | [6] 39.2% | [7] 58.8% | [8] 56.1% | [9] 43.8% | [10] 16.1%

N#C/C(=C/c1ccc(O)c([N+](=O)[O-])c1)c1nc(-c2ccc([N+](=O)[O-])cc2)cs1
inactive: [1] 60.3% | [2] 19.5% | [3] 30.5% | [4] 39.5% | [5] 77.7% | [6] 50.5% | [7] 29.6% | [8] 47.2% | [9] 20.2% | [10] 41.5%

O=C(CCc1nnc2sc(OCc3ccccc3)nn12)c1nc2ccc([N+](=O)[O-])cc2[nH]1
inactive: [1] 103% | [2] 87.7% | [3] 96.1% | [4] 95.7% | [5] 123% | [6] 94.5% | [7] 97% | [8] 98.4% | [9] 106% | [10] 102%

Nc1cccc(C(=O)Nc2ccc3c(O)c(N=Nc4ccc(N=Nc5ccc(S(=O)(=O)O)cc5)cc4)c(S(=O)(=O)O)cc3c2)c1
inactive: [1] 107% | [2] 76.2% | [3] 97.1% | [4] 103% | [5] 121% | [6] 101% | [7] 103% | [8] 99.9% | [9] 100% | [10] 98.3%

c1ccc(-c2cn3ccnc3c(-c3ccc4c(c3)ncn4C3CCCCC3)n2)cc1
inactive: [1] 97.4% | [2] 68.9% | [3] 120% | [4] 93.4% | [5] 76.7% | [6] 98.7% | [7] 101% | [8] 97.8% | [9] 110% | [10] 98.4%

O=C(CN1N=C(c2ccc(F)cc2)CCC1=O)Nc1nc2ccccc2s1
active: [3] -70.4% | [4] -85.5% | [7] -46.9% | [8] -82.6%
inactive: [1] 84.6% | [2] 30.1% | [5] 45.8% | [6] 48% | [9] 88.1% | [10] 41.4%

CC1CCN(CCCCCOc2ccc3oc4ccccc4c(=O)c3c2)CC1
inactive: [1] 83.9% | [2] 33.7% | [3] 44.4% | [4] 76.5% | [5] 69.1% | [6] 79.3% | [7] 89.8% | [8] 77.8% | [10] 41%
active: [9] 9.5%

Oc1c(CCl)cc(Cl)cc1Cc1cc(Cl)cc(Cc2cc(Cl)cc(CCl)c2O)c1O
active: [2] 7.26%
inactive: [1] 44% | [3] 27.9% | [4] 40.2% | [5] 45.4% | [6] 17.1% | [7] 62.7% | [8] 40.7% | [9] 36.1% | [10] 27.1%

N#Cc1c(NC(=O)c2cccs2)[n+]([O-])c2cc(C(F)(F)F)ccc2[n+]1[O-]
inactive: [1] 114% | [2] 87.7% | [3] 132% | [4] 96.8% | [5] 109% | [6] 105% | [7] 97.9% | [8] 101% | [9] 91.4% | [10] 116%

COc1ccc(C(=O)c2cc(OC)c(OC)c(OC)c2)cc1OC(=O)C(Cl)(Cl)Cl
inactive: [3] 74.8% | [4] 28.7% | [5] 29.9% | [6] 34.7% | [9] 56%
active: [1] 7.06% | [2] 7.85% | [7] 8.77% | [8] -7.13% | [10] -4.45%

CCOC(=O)c1c(C)nc2c(c1N)CC(=O)N2CCc1ccccc1
active: [1] 9.55%
inactive: [2] 11.7% | [3] 49.1% | [4] 31.8% | [5] 27.1% | [6] 24% | [7] 15.6% | [8] 13.7% | [9] 56.6% | [10] 18%

CC1(C)Cc2c(Br)c(Br)c(Br)c(OCC(O)CN3CCOCC3)c2O1 (stereo not given)
inactive: [1] 106% | [2] 44.1% | [3] 35% | [4] 83.2% | [5] 70.6% | [6] 105% | [7] 113% | [8] 92.9% | [9] 97.3% | [10] 94.5%
